Test results: PubChem BioAssay (EPA / NIEHS)
Activity calls are given as the source filed them. How the source made its calls: active means hit-call score of the fitted dose curve at least 0.9, where 1 is the maximum; inactive means score below 0.9.

Test: CCTE_Shafer_MEA_acute_network_burst_percentage: CCTE's Neural Acute Assay for Percentage of Network Bursts, Shafer Lab (AID 2284022);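 further: curves fitted for loss so actives lower network burst percentage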
Description: CCTE_Shafer_MEA_acute assay is conducted using Axion Biosystems 48 well microelectrode array (MEA) plates and Maestro recording system. Each well of the MEA plate contains a grid of 16 microelectrodes embedded in the culture surface. Electrically active cells, such as neurons, can be cultured over the electrodes, and electrical activity in these cells can be recorded extracellularly. The spontaneous firing of neurons is captured from each electrode on a microsecond timescale providing both temporally and spatially precise data. […] The CCTE_Shafer_MEA_acute assay uses primary cultures of rat cortical neurons. As these cultures mature over time, neural networks develop functional activity and form cohesive networks in which electrical activity can be highly coordinated. Baseline 40-minute recordings are made on days post-plating 13 or 15, followed by a secondary 40-minute recording after chemical exposure.CCTE_Shafer_MEA_acute_network_burst_percentage is a component of the CCTE_Shafer_MEA_acute assay. It measures the percent of spikes (action potential firings) in network bursts (temporally-clustered groups of spikes across multiple electrodes) as the number of spikes occuring in network bursts divided by the total number of spikes during a recording in a microelectrode array (MEA) using Axion Biosystems Maestro 768 channel amplifier with the AxIS adaptive spike detector. The recordings before and after chemical treatment are used to calculate a percent change in the network burst percentage in each well.Data from the assay component CCTE_Shafer_MEA_acute_network_burst_percentage was analyzed into 1 assay endpoint. This assay endpoint, CCTE_Shafer_MEA_acute_network_burst_percentage, was analyzed in the negative analysis fitting direction relative to DMSO as the negative control and baseline of activity. Using a type of functional reporter, gain or loss-of-signal activity can be used to understand electrical activity.
Spontaneous activity in the cortical cultures was recorded using an Axion Biosystems Maestro 768 channel amplifier and Axion Integrated Studios (AxIS) v1.8 (or later) software. The amplifier recorded from all channels simultaneously (gain = 1200 x; sampling rate = 12.5 kHz/channel): raw signals were filtered with a Butterworth band-pass filter (300-5000 Hz), which filters out slower local field potentials leaving only fast potentials, i.e., "spikes", arising from extracellular currents associated with action potentials (Pine 2006; Wheeler and Nam 2011). On-line spike detection of filtered signals was conducted with the AxIS adaptive spike detector, using a threshold of 8x the root mean squared (rms) noise on each channel. Any electrodes with rms noise levels greater than 5 uV were grounded (e.g., no data were recorded). Once grounded, an electrode was grounded for the duration of the experiment. All recordings were conducted at 37 C. Wells were deemed usable if on the day of the exposure >/= 10 electrodes were active (defined as >/= 5 spikes/min). On DIV 13 or 15, a minimum of three wells from one cortical culture preparation were treated with each compound (0.03-40 uM). Prior to recording baseline activity, each mwMEA plate was placed in the Maestro at 37 C and allowed to sit for 20 min while firing rates stabilized. Baseline activity (40 min) was recorded before the addition of each compound. An additional 40 min of spontaneous activity was recorded in the presence of each compound. Changes in network parameters relative to baseline were assessed following compound treatment.
In the case of CC1(C)CCC[C@]2(C)[C@H]3CCO[C@]3(C)CC[C@@H]12, the outcome is reported as “inactive”. With CC(CN=Cc1ccccc1O)N=Cc1ccccc1O (stereo not given) the outcome was “inactive”. For C=CC(C)(O)CCC=C(C)C (stereo not given), the AC50 was 3 nM (active). In the case of CCCCCCC(CO)CCCC (stereo not given), the outcome is reported as “inactive”. For Oc1c(Cl)cc(Cl)c(Cl)c1Cc1c(O)c(Cl)cc(Cl)c1Cl, the AC50 was 454 nM (active). With CCOC(=O)C(C#N)=C(c1ccccc1)c1ccccc1 the outcome was “inactive”. In the case of O=C(Nc1ccc2c(O)c(N=Nc3ccc(N=Nc4ccc(S(=O)(=O)O)cc4)cc3)c(S(=O)(=O)O)cc2c1)c1ccccc1, the outcome is reported as “inactive”. With CN(C)C(=S)SC(=S)N(C)C the AC50 was 3390 nM (active). With O=CN1CCOCC1 the outcome was “inactive”. In the case of COCCc1ccc(OCC(O)CNC(C)C)cc1 (stereo not given), the outcome is reported as “inactive”.
